Assay results as given in PubChem BioAssay AID1318 (The Scripps Research Institute Molecular Screening Center, 2008).
Among all 1,200 compounds or so, about 160 (13%) were called active.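 The calls were made as follows: active = activation above the solvent-only control well mean plus 3 SD, set per screening run (cut at about 120% in these data); inactive = the rest.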 The list is a sample of the results.

test: enhancement of STAT1-driven transcription – cell-based, NIH 3T3, luciferase luminescence, IFN-gamma, counter-screen for STAT3 activator project (AID 1318); settings: NIH 3T3 STAT1-luciferase reporter, at 5.7 µM, hits give high values;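 also: 100% = IFN-gamma with DMSO median signal so 100% means no change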

Q: For `CSCCC(NC(=O)c1ccco1)C(=O)OCC(=O)Nc1ncc(Cl)c(C)c1Cl` (configuration not stated), which activation (% of control) is on record?
A: The activation (% of control) was 105% (inactive).

Q: For `NC(=O)CSc1c[nH]c2ccccc12`, which activation (% of control) is on record?
A: The activation (% of control) was 99.4% (inactive).

Q: With `CN1CCN(c2ccc([N+](=O)[O-])c(Sc3nc4ccccc4[nH]3)c2)CC1` as the compound, how does the activation (% of control) read?
A: Its activation (% of control) is 96.2% (inactive).

Q: With `N#Cc1c(C(F)(F)F)cc(-c2ccc(Cl)cc2)nc1SCC(=O)O` as the compound, how does the activation (% of control) read?
A: The activation (% of control) was 113% (inactive).

Q: Which activation (% of control) does the source give for `Oc1c(C=Nc2cccc3nsnc23)ccc2ccccc12` here?
A: Its activation (% of control) is 95.4% (inactive).

Q: For `O=C(O)CS/C(=C\c1ccc(F)cc1)c1nc2ccccc2s1`, which activation (% of control) is on record?
A: Its activation (% of control) is 112% (inactive).

Q: For `CSc1nc(N(C)NC(=O)c2cccc(C)c2)c2ccccc2n1`, which activation (% of control) is on record?
A: The activation (% of control) was 107% (inactive).

Q: Which activation (% of control) does the source give for `C/C(=N\c1nc2ccccc2n1C)c1cc(Cl)ccc1O` here?
A: Its activation (% of control) is 92.8% (inactive).

Q: Which activation (% of control) does the source give for `O=C(NCc1ccco1)c1cccn2c(=O)c3c4c(sc3nc12)CCCC4` here?
A: Its activation (% of control) is 87% (inactive).

Q: With `CCOC(=O)c1c(-c2cccc(C)c2)csc1NC(=O)c1c(-c2ccccc2)noc1C` as the compound, how does the activation (% of control) read?
A: The activation (% of control) was 117% (inactive).

Q: For `Cc1ccc(-c2cc(C(=O)Nc3nn[nH]n3)c3ccccc3n2)c(C)c1`, which activation (% of control) is on record?
A: The activation (% of control) was 97.5% (inactive).

Q: With `O=C(O)CSCc1nc2ccccc2s1` as the compound, how does the activation (% of control) read?
A: The activation (% of control) was 120% (active).

Q: For `COc1ccc(Cl)cc1NC(=O)c1oc(C)nc1C`, which activation (% of control) is on record?
A: The activation (% of control) was 98.8% (inactive).

Q: Which activation (% of control) does the source give for `O=[N+]([O-])c1ccc(N2CCN(S(=O)(=O)c3ccc4ccccc4c3)CC2)cc1NCc1ccco1` here?
A: Its activation (% of control) is 110% (inactive).

Q: For `O=C(Nc1cc(C(F)(F)F)ccc1Cl)c1cc(C2CC2)on1`, which activation (% of control) is on record?
A: Its activation (% of control) is 98.3% (inactive).

Q: For `CC(C)CNC(=O)COC(=O)/C=C/c1ccccc1[N+](=O)[O-]`, which activation (% of control) is on record?
A: Its activation (% of control) is 89.1% (inactive).

Q: Which activation (% of control) does the source give for `Cc1cccc(C(=O)N2CCc3c([nH]c4ccccc34)C2CC(C)C)n1` (configuration not stated) here?
A: Its activation (% of control) is 118% (inactive).

Q: With `Cc1cccc(N(CC(=O)N=Nc2c(O)[nH]c3ccccc23)S(C)(=O)=O)c1C` as the compound, how does the activation (% of control) read?
A: Its activation (% of control) is 107% (inactive).

Q: Which activation (% of control) does the source give for `CCOC(=O)CN(C)Cc1c[nH]c2ccccc12` here?
A: The activation (% of control) was 88.5% (inactive).

Q: For `COC(=O)c1[nH]c2ccccc2c1NC(=O)CN1CCCc2ccccc21`, which activation (% of control) is on record?
A: Its activation (% of control) is 106% (inactive).

Q: Which activation (% of control) does the source give for `Cc1ccc(C2=NN(C)c3nc4ccccc4n3C2)cc1` here?
A: The activation (% of control) was 101% (inactive).

Q: For `COc1cc(OC)cc(C(=O)N[C@H](C(=O)Nc2nc3ccccc3[nH]2)C(C)C)c1`, which activation (% of control) is on record?
A: The activation (% of control) was 109% (inactive).

Q: For `Cc1ccc(NC(=O)c2cc([N+](=O)[O-])ccc2Cl)c(O)c1`, which activation (% of control) is on record?
A: Its activation (% of control) is 99.1% (inactive).

Q: For `COc1ccc(-c2c3c(=O)n(C)c(=O)n(C)c3cn2-c2cccc(OC)c2)cc1`, which activation (% of control) is on record?
A: The activation (% of control) was 101% (inactive).

Q: Which activation (% of control) does the source give for `CCCCC(=O)Nc1nc(C)c(-c2csc(Nc3ccc(Cl)cc3)n2)s1` here?
A: The activation (% of control) was 102% (inactive).

Q: With `CN1C(=O)/C(=C\c2cc(Br)cs2)c2ccccc21` as the compound, how does the activation (% of control) read?
A: The activation (% of control) was 116% (inactive).

Q: For `Fc1ccc2nc(-c3ccccc3)nc(SCc3nnc(-c4ccccc4)o3)c2c1`, which activation (% of control) is on record?
A: Its activation (% of control) is 96.5% (inactive).
